HEK293 tox: cytotoxic in the GLP-1 receptor inverse agonist counter-screen | Potency, µM (titrated, usually from 38.3 µM), without a hit: at the top dose activity change, negative = inhibition, usual class: inhibitors | 0.13% of 410,000 active | HEK293 cAMP-luciferase reporter cells, luminescence, 24 h | AID 624418;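 further: loss of luciferase light is scored as toxicity; on the % scale 0 is the no-effect control and ±100 the full control effect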
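Compound-treated cells are incubated 24 hr at 37 deg C under 5% CO2 after a 12 hour attachment period, then luciferase detection reagent is added and luminescence is measured following 12 min at room temperature; lowered signal indicates toxicity.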
GLP-1R inv ag: inverse agonists of human GLP-1 receptor; Potency, µM (series often up to 38.3 µM), without a hit: at the highest dose activity change, negative = inhibition, usual class: inhibitors; P43220; 1.6% of 410,000 active; HEK293 GLP-1R CRE-luciferase, luminescence, 24 h; GLP-1R form is constitutively active; further: on the % scale 0 is the no-effect control and ±100 the full control effect; nearly all actives have a fitted effect of over 55% in size
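HEK293 cells stably co-expressing constitutively active GLP-1R and a cAMP-responsive luciferase reporter were seeded in DMEM with 10% Nu serum, given compounds after 12 h, and incubated 24 h at 37 deg C. Luminescence was then read.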
GLP1R ag: agonists of human GLP-1 receptor; 0.007% of 380,000 active; P43220; Potency, µM (doses to about 45.6 µM), without a hit: at the highest dose activation, actives largely listed as activators; HEK293 GLP-1R CRE-luciferase, luminescence, 4-6 h; cells express a hypersensitive GLP-1R form; further: % of control where 0% means no effect
PTHR1 ag: activates the human parathyroid hormone receptor PTHR1; Potency, µM (titrated, usually from 115 µM), for inactives: top-dose activation, hits mostly activators; HEK293 GP2 PTHR1 cells, GloSensor cAMP luminescence, 1 h; AID 743266; 0.075% of 410,000 active; Q03431; further: nearly all actives have a fitted effect of over 55% in size
Target sequence (Q03431 whole entry, looked up): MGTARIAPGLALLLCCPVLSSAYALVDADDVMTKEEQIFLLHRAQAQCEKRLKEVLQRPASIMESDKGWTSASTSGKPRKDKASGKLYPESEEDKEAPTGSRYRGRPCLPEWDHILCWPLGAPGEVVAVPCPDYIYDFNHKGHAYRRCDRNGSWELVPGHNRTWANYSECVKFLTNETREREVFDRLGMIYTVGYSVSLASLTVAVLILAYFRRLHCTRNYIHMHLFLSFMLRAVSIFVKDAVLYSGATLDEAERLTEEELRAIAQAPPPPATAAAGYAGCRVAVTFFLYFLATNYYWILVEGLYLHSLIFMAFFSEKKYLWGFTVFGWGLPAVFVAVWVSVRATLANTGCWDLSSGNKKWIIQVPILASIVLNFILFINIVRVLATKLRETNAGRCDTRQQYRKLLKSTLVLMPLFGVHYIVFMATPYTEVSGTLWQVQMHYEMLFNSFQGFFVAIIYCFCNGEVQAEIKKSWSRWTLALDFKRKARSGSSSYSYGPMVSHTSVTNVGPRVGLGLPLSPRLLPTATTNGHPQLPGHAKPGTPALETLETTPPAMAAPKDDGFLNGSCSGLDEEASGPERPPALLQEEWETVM
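HEK-293-derived GP2 cells expressing PTHR1 and a GloSensor cAMP reporter, 3,000/well, plated overnight, given luciferin plus IBMX (each 0.5 mM as added) for 1 h at 37 °C, then compound for 1 h at 37 °C. Luminescence was read after 15 min at room temperature.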
* hit, by the source's call; i = inactive; ? = inconclusive; · = no result given; [ ] = remark or other dose. Hits are enriched below; roughly 1.7% of the tested compounds scored in any of these assays. The call rests on the fitted dose curve; in most records, active means well fitted curve in the direction sought with a large enough effect; inconclusive means small, poorly fitted or top-dose-only effect, or another doubt; inactive means no such curve, though single readings can be large; an effect the other way counts as inactive or inconclusive. Potency means the concentration at half of the fitted maximal effect.

SMILES	HEK293 tox	GLP-1R inv ag	GLP1R ag	PTHR1 ag
CCc1ccc(NC(=O)NCC2CCN(Cc3cccc(Cl)c3)CC2)cc1	-18%	13µM*	-8%	i
Cc1ccc(OCc2nnc(SCC(=O)C(C)(C)C)n2Cc2ccco2)cc1	14%	2µM*	13%	-11%
CCOC(=O)C1=C(CN2CCN(c3ccc(Cl)cc3)CC2)NC(=O)NC1c1ccc(OC)cc1 (stereo not given)	0%	2%	·	-30%
Cc1cccc(CCNC(=O)c2sc3nc4n(c(=O)c3c2C)CCCC4)c1	-16%	-4%	·	i
COc1ccc(-c2nc3ccccc3n2Cc2ccc(Cl)cc2)cc1	-2%	10µM*	·	i
COC(=O)c1sc(S(=O)(=O)N2CCN(c3ccccc3F)CC2)c(C(=O)OC)c1C	?	11µM*	21%	-23%
COc1ccccc1/C=C/C(=O)Oc1cccc2cccnc12	?	4.5µM*	7%	-37%
O=C(NCc1ccccc1)c1cccc(NC(=O)c2ccccc2)c1	-27%	8.9µM*	-3%	-13%
Cn1cc(S(C)=O)c(=O)c2ccc(F)cc21 (stereo not given)	·	·	-4%	·
CCC1Nc2ncnc(N3CCc4ccccc4C3)c2N(Cc2ccc(Cl)cc2)C1=O (stereo not given)	-16%	7.9µM*	-2%	-32%
Cc1cccc(OCc2nc(CC(=O)Nc3ccc(Cl)cc3)cs2)c1	-16%	?	·	-9%
COC(=O)c1ccc(N2C(=O)CC(SCC(=O)Nc3ccc(OC)cc3)C2=O)cc1 (stereo not given)	0%	11%	0%	i
COc1cccc(OCC(O)CN2CCN(c3ccc(Cl)cc3)CC2)c1 (stereo not given)	1%	10µM*	-1%	-13%
COCCCNc1ccn2nc(-c3ccccc3)cc2n1	-5%	4µM*	-6%	-55%
Cc1ccc(NS(=O)(=O)c2ccc(-n3cccn3)cc2)c(C)c1	11%	10µM*	3%	-13%
CCn1nc(C)c2c(-c3ccccc3)cc(=O)n(C(C)C(=O)NCCc3ccccc3)c21 (stereo not given)	-8%	?	·	-21%
COc1ccc(CCN(C(=O)C(F)(F)F)C(C(=O)NC2CCCCC2)c2cccs2)cc1 (stereo not given)	-4%	6.3µM*	5%	i
O=C(c1ccccc1)C(CN1CCCCC1)c1ccccc1 (stereo not given)	?	2.8µM*	-7%	-7%
CCN(C(=O)c1ccc2c(c1)N(Cc1cccc(Cl)c1)C(=O)c1ccccc1S2=O)c1ccccc1 (stereo not given)	-27%	10µM*	·	i
O=[N+]([O-])c1ccc(CSc2nnc(Cc3ccccc3)n2-c2ccc(F)cc2)cc1	-26%	10µM*	23%	i
Cc1ccc(S(=O)(=O)c2cnc(SCC(=O)Nc3cccc(Cl)c3)nc2N)cc1C	1%	?	·	-46%
COc1ccc(S(=O)(=O)N(C)C)cc1NCC(=O)Nc1cccc2ccccc12	-13%	-18%	7%	-15%
CCCCC(F)(F)[C@@]1(O)CC[C@H]2[C@H](CC(=O)[C@@H]2CCCCCCC(=O)O)O1	·	·	13%	·
COCCCNC(=O)c1ccc(-n2c(-c3ccccc3)cc3c2CCC(C)C3)cc1 (stereo not given)	-22%	10µM*	·	?
O=S(=O)(Nc1ccc(-c2ccc(N3CCCC3)nn2)cc1)c1ccc(Cl)cc1	-3%	?	·	-8%
SMILES	HEK293 tox	GLP-1R inv ag	GLP1R ag	PTHR1 ag
CCCc1ccc2oc(C(=O)NCCN3CCCC(O)C3)c(C)c2c1 (stereo not given)	4%	10µM*	21%	i
CCOC(=O)CNC(=O)c1ccc(C)cc1	-3%	3%	8%	-6%
COc1ccc(-c2cc(=S)ss2)cc1	·	·	26%	·
C=CCNc1nc(NCc2ccc(NC(C)=O)cc2)c2sc(-c3ccccc3)cc2n1	?	?	-9%	-11%
CCC(C(=O)Nc1ccccc1F)n1nc(C)c2c(C)n(-c3ccccc3)nc2c1=O (stereo not given)	-20%	?	5%	i
CC(C)CC(COCc1cccc(Cl)c1)N1CCN(C(=O)c2ccc(C(F)(F)F)cc2)CCC1=O (stereo not given)	-13%	10µM*	-2%	-50%
Cc1ccc(CNC(=O)c2nn(C)c3c2CSc2ccc(C)cc2-3)cc1	0%	?	·	-15%
O=C(NOCc1ccccc1)c1ccc(Cl)cc1	-13%	?	-1%	-5%
CCN(C(=O)CSc1nc(-c2ccccc2)no1)c1cccc(C)c1	-22%	1.3µM*	·	-43%
Cc1cc(C)c(CN2CCN(CCCn3cnc(C(=O)Nc4ccc(C)c(C)c4)n3)CC2)c(C)c1	?	13µM*	0%	-19%
CC(=O)c1ccc(NC(=S)NC(NC(=O)c2ccco2)C(Cl)(Cl)Cl)cc1 (stereo not given)	-7%	5µM*	-17%	-11%
CCCN(CC(=O)Nc1ccccc1OC)C(=O)c1ccc2[nH]c3c(c2c1)CC(C)CC3 (stereo not given)	-7%	10µM*	-21%	-21%
COc1ccc(C(O)(CCC(C)C)C(CN2CCOCC2)c2ccc(Cl)cc2)cc1 (stereo not given)	?	?	9%	-11%
CCOc1ccc(-c2ccc(SC)nn2)cc1	-2%	2.2µM*	-2%	-34%
CCOc1ccc(NC(=O)CSc2oc(-c3ccco3)nc2S(=O)(=O)c2ccc(Cl)cc2)cc1	8%	4%	·	-15%
O=C(CCl)N1N=C(c2ccco2)CC1c1cccs1 (stereo not given)	?	0%	-21%	-6%
C[C@]12c3[nH]c4ccc(Cl)cc4c3CCN1C(=O)[C@@H](CC(=O)NCC13CC4CC(CC(C4)C1)C3)C[C@@H]2C(=O)N1CCOCC1	-9%	10µM*	2%	-2%
CCOC(=O)c1c(NC(=O)c2nc(S(C)(=O)=O)ncc2Cl)sc(C(C)=O)c1C	-21%	-27%	·	0%
Cc1c(C(=O)N2CCC(C)CC2)c(S(=O)(=O)Nc2cccc(C#N)c2)c(C)n1C	1%	-3%	·	i
CCc1ccccc1NC(=O)N(C)CCc1c(C)nn(C)c1C	2%	4%	-1%	-23%
O=C(c1ccc(Cl)c(Cl)c1)N(Cc1ccco1)c1ccc(O)cc1	-3%	11µM*	2%	-32%[57.5 µM]
CC(C)NC(=O)NC(=O)COC(=O)c1c2c(nc3ccccc13)CCC2	?	10µM*	6%	-43%
COC(=O)CC1Oc2ccc(Cl)cc2-n2cc(-c3ccc(C)cc3)nc21 (stereo not given)	5%	-12%	3%	-54%
COc1cccc(NC(=S)N2CCN(C/C=C/c3ccccc3)CC2)c1	-23%	5.6µM*	5%	i
O=C(NC(NC(=S)Nc1ccccc1Cl)C(Cl)(Cl)Cl)c1cccc(Cl)c1 (stereo not given)	-4%	2.8µM*	-40%	-28%
O=C(Nc1cccc(S(=O)(=O)N2CCCCC2)c1)Nc1ccc(Cl)cc1Cl	?	3.5µM*	20%	-25%
O=C(Nc1ncccc1O)c1cc2ccccc2o1	?	11µM*	-26%	-38%

Screening data from PubChem BioAssay.
